Data as given in PubChem BioAssay AID1851 (National Center for Advancing Translational Sciences (NCATS), 2009).
Screen size: about 16,000 compounds; about 4,000 (25%) were called active. Another 26% or so got no clear call; they are omitted. Not all results are given here. A number with no mark means an inactive call. Calls come from the whole dose curve; as a rule, active = well fitted curve in the direction sought with a large enough effect; inconclusive = small, poorly fitted or top-dose-only effect, or effect the other way; inactive = no such curve, though single readings can be large or run the other way. Square brackets hold non-standard residues; d marks the D form. Peptide text beside a SMILES is read from it. * marks the point of attachment. ξ: configuration not given here. Cbz = O=C(OCc1ccccc1)*; ξA = CC(N)C(=O)O

target: Cytochrome P450 2C9 (Homo sapiens) (UniProt P11712); assay: Cytochrome panel assay with activity outcomes; conditions: recombinant CYP, pro-luciferin dealkylation, luminescence, p450-cyp2c9; series mostly up to 57.1 µM; activity, negative = inhibition: at the top concentration
% is set by controls: 0 for no effect and ±100 for the full control effect.

Cytochrome P450 2C9 (Homo sapiens), sequence (P11712 whole entry, looked up): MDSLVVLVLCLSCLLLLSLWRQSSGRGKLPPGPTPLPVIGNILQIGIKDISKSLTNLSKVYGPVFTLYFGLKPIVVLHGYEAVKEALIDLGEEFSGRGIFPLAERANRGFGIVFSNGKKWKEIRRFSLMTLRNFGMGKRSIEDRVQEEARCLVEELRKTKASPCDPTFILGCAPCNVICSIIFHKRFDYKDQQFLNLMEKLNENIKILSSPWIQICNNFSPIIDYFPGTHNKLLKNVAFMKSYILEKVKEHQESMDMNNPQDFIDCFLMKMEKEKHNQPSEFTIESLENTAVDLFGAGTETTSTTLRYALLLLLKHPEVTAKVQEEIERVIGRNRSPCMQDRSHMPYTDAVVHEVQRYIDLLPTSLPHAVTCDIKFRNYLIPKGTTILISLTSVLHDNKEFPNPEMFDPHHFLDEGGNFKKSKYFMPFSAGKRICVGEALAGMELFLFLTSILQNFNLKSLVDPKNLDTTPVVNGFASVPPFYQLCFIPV

| Structure (SMILES) | activity, negative = inhibition | AC50 |
| --- | --- | --- |
| N#Cc1ccc(CN2CC[C@@]3(CCCN(C(=O)c4cc(C(F)(F)F)cc(C(F)(F)F)c4)C3)C2)cc1 | 12.4% | – |
| O=C(O)c1nnsc1COCc1ccccc1 | -2.96% [at 11.4 µM] | – |
| N[C@H](CO)C(=O)NCC(=O)O (H-[dS]-Gly-OH) | 7.87% [at 11.4 µM] | – |
| CC(C)c1cccc2nc3c(c(C(C)(C)C)c12)Cn1c-3cccc1=O | – | 10 µM (active) |
| Cc1ccc(C(=O)Nc2nc3ccccc3n3nnnc23)cc1 | -12.8% | – |
| COC(=O)N1CCC2(CC1)CN(C(c1ccccc1)c1ccccc1)C2 | – | 10 µM (active) |
| Cc1ccc(N=Nc2c(N)[nH]n3c(=O)c4c(nc23)CCCC4)cc1 | – | 10 µM (active) |
| O=C(NCCN1CCN(C(=O)c2cc3ccccc3oc2=O)CC1)c1cc2ccccc2oc1=O | -15.3% | – |
| Cn1c(=O)n(-c2ccc(Cl)cc2)c(=O)c2c3c(sc21)COC(C)(C)C3 | – | 10 µM (active) |
| CC(C)NC(=O)N1CCCC2(CCN(C(=O)c3cccn3C)CC2)C1 | -10.5% | – |
| COc1cccc(-c2nc(NC3CCNCC3)c3ccccc3n2)c1 | 11.6% [at 2.29 µM] | – |
| CC(=O)NCCc1c[nH]c2ccc(O)cc12 | -8.66% | – |
| N#Cc1cccc(NC(=O)N2CC3(CCN(C(=O)c4cc(C(F)(F)F)cc(C(F)(F)F)c4)CC3)C2)c1 | – | 12.6 µM (active) |
| Cc1ccc(Sc2cc(Cl)nc(N)n2)cc1 | -3.63% | – |
| Cc1nc2ncnn2c(C)c1CCC(=O)NCc1ccco1 | 15.9% | – |
| COC(=O)c1nn(-c2ccc(OC)cc2)c(=O)cc1Oc1cccc(Cl)c1 | -7.52% | – |
| C#CCCCO/N=C1/C[C@@H](O)[C@@H](O)[C@@H]2[C@H]3C(=O)N(c4ccc(F)cc4F)C(=O)[C@@H]3CC[C@@H]12 | 7.37% [at 11.4 µM] | – |
| O=C(O)[C@H]1CN[C@H](C(=O)O)C1 | 0.543% | – |
| N#Cc1cccc(NC(=O)N2CC[C@@]3(CCCN(C(=O)c4ccncc4)C3)C2)c1 | 11.3% | – |
| CCc1nnc(NC(=O)CSc2ncnc3c2cnn3-c2ccc(OC)cc2)s1 | 1.56% | – |
| c1nc(NC2CCNCC2)c2cc(-c3ccoc3)ccc2n1 | -8.97% [at 2.29 µM] | – |

| Structure (SMILES) | activity, negative = inhibition | AC50 |
| --- | --- | --- |
| COC(=O)Cn1cnc(=O)c(C#N)c1/C=C/N(C)C | -7.06% | – |
| Cc1ccc(S(=O)(=O)N2CCN(S(C)(=O)=O)C2)cc1 | -15.6% | – |
| CCOC(=O)C1CCN(C(=O)c2ccccc2NC(C)=O)CC1 | -13.2% | – |
| Cc1ccc(N(C(C)C(=O)Nc2cc(Cl)ccc2Oc2ccccc2)S(C)(=O)=O)cc1 (configuration not stated) | – | 6.31 µM (active) |
| O=C(NCCCN1CCOCC1)c1cc(C(=O)C2CC2)c[nH]1 | 33% | – |
| CCOC(=O)CSc1nnc(NC(=O)c2cccc(S(=O)(=O)N3CCCCCC3)c2)s1 | – | 1 µM (active) |
| COc1ccc2c(c1)c(CC(=O)N1CCOCC1)c(C)n2C(=O)c1ccc(Cl)cc1 | -18% | – |
| CCCC1C(=O)N(c2ccccc2)C1c1ccccc1 (configuration not stated) | – | 10 µM (active) |
| C=CCOC(=O)/C(=C\c1cccc2ccccc12)NC(=O)c1ccccc1 | – | 1.41 µM (active) |
| OCCN1CCN(C(=S)c2ccc(Br)cc2)CC1 | 4.83% | – |
| CCCCCCCCCCCCCCC/C=C\[C@H](O)[C@@H](NC(=O)CCCCCCCCCCCCC)OC (tested in a mixture with another compound) | -1.65% | – |
| CCn1nc(C)c(NC(=O)/C=C/c2cnn(C)c2C)c1C | 6.79% | – |
| CC1(C)C(=O)C(c2ccccc2)=C2CN3C(=O)N(CCc4ccccc4)C(=O)C3(Cc3ccc(C(F)(F)F)cc3)C=C21 (configuration not stated) | -3.37% | – |
| COc1ccccc1OCc1ccc(C(=O)N(C)C)o1 | -18% | – |
| Cc1ccc(OC(=O)c2ccc(N3CCOCC3)c([N+](=O)[O-])c2)cc1 | – | 14.1 µM (active) |
| O=C1C2ON(c3ccccc3)C(c3ccncc3)C2C(=O)N1c1ccccc1 (configuration not stated) | – | 0.398 µM (active) |
| O=C(c1cc(C(F)(F)F)cc(C(F)(F)F)c1)N1CCC2(CCCN(Cc3nccs3)C2)CC1 | 29.9% | – |
| O=C(c1ccc(Br)cc1)c1cc([N+](=O)[O-])ccc1N1CCCCC1 | – | 2.51 µM (active) |
| COc1ccc(CCN2C(=NC(=O)CCC(=O)O)SC3CS(=O)(=O)CC32)cc1 (configuration not stated) | -18.3% | – |
| Cn1cc(C(=O)OCC2CCN(CCNS(C)(=O)=O)CC2)c2ccccc21 | 3.8% | – |
| O=C(CSc1nc2ccccc2[nH]1)Nc1c(F)cccc1F | – | 12.6 µM (active) |

| Structure (SMILES) | activity, negative = inhibition | AC50 |
| --- | --- | --- |
| CC(C)Cn1cnc2c(Sc3c([N+](=O)[O-])ncn3C)nc(N)nc21 | 29.4% [at 11.4 µM] | – |
| COc1cccc(C2C3(C#N)C(N)=NC(OC)(OC)C23C#N)c1 (configuration not stated) | 1.33% | – |
| O=C(c1cc(C(F)(F)F)cc(C(F)(F)F)c1)N1CCC2(CCN(Cc3nccs3)CC2)CC1 | – | 12.6 µM (active) |
| C/C(CC(=O)NC1CCCC1)=N\NC(=O)Cc1cccs1 | -10.1% | – |
| Cc1nc(CN2CCCCC2)c(O)c(=O)[nH]1 | 7.96% [at 11.4 µM] | – |
| C=CC[C@@H]1C=C[C@H](O/N=C(\C)CCN2CCCc3nc(C)c(C)cc32)[C@H](CO)O1 | 3.93% [at 11.4 µM] | – |
| Cc1cc(NC(=O)COC(=O)c2ccc(S(=O)(=O)N3CCCc4ccccc43)cc2)no1 | – | 3.55 µM (active) |
| C[C@@H]1C[C@@H]2[C@H]3CCC4=CC(=O)C=C[C@]4(C)[C@]3(Cl)[C@@H](O)C[C@@]2(C)[C@@]1(O)C(=O)CO | 8.7% | – |
| O=C(NC(=S)Nc1cccc(Cl)c1N1CCCCC1)c1cccs1 | – | 3.98 µM (active) |
| CCCNC(=O)OC[C@@H]1O[C@H](CCO/N=C\c2ccc(C(=O)N3[C@H](c4ccc(C)cc4)[C@@H](C)CC[C@H]3C(=O)OC)cc2)C=C[C@@H]1Oc1ccc(OC)cc1 | – | 3.98 µM (active) |
| CCOC(=O)Cc1c(C)nc2c(C#N)c[nH]n2c1=O | – | 12.6 µM (active) |
| COC(=O)CNC(=O)C(C)NC(=O)CNC(=O)OCc1ccccc1 (stereo not drawn) (Cbz-Gly-[ξA]-Gly-OMe) | -11.6% | – |
| CCCCCCCCCCCCC/C=C\[C@@H](O)[C@H](CO)NC(C)=O | – | 3.16 µM (active) |
| CN(C)c1ncc2nc(CCc3ccccc3)c(=O)n(-c3ccccc3)c2n1 | – | 12.6 µM (active) |
| CCN(CC)CCOC(=O)[C@@H](c1ccccc1)C1CCCCC1 | -9.95% [at 25.6 µM] | – |
| COC(=O)c1ccc(CSc2nc3cc(Cl)ccc3s2)o1 | – | 3.55 µM (active) |
| CCOC(=O)c1cc(-c2ccccc2)sc1NC(=O)C(C)(C)C | -29.5% | – |
| COC(=O)c1[nH]c2cc(OC)ccc2c1NC(=O)c1ccc2c(c1)OCO2 | – | 3.55 µM (active) |
| CC(C)C(NC(=O)C1CCCCC1)C(=O)NCc1ccccn1 (configuration not stated) | -22.3% | – |
| c1ccc2c(c1)ncn2-c1ccc(-c2ccnc(-c3ccncc3)n2)cc1 | – | 0.224 µM (active) |
